This note sets out measurements from PubChem BioAssay.

The nature of test [1]: binders of probe aFSTL3 on microarray, primary screen, stem cell growth factor project, biochemical, small-molecule microarray, fluorescence 635/667 (AID 1064).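 Further: measures binding of the biotinylated anti-FSTL3 antibody to printed compounds.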 The following applies: higher = more signal.
Test [2] in a line: binders from COS7 lysate, DM2A8 probe, primary screen, torsin A project, cell lysate, small-molecule microarray, fluorescence 635/667 (AID 1065). Particulars: higher = more signal, COS7 lysate expressing mutant human TOR1A.
Test [3] can be described thus: binders of probe aFGF2 on microarray, primary screen, stem cell growth factor project, biochemical, small-molecule microarray, fluorescence 635/667 (AID 1067).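 Further: measures binding of biotinylated aFGF2 protein to printed compounds on slides; z-score merges feature fluorescence and signal-to-noise across triplicate slides.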 Particulars: higher = more signal.
Test [4] is described as follows: binders of probe aFGF10 on microarray, primary screen, stem cell growth factor project, biochemical, small-molecule microarray, fluorescence 635/667 (AID 1071).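 Further: score merges 667 nm spot intensity and signal to noise from triplicate slides.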 Particulars: higher = more signal.
Test [5] concerns the target Neurogenic locus notch homolog protein 2 (Homo sapiens) (UniProt Q04721). The test can be described thus: Notch2 binders on small-molecule microarrays, primary screen, biochemical, small-molecule microarray, 635 nm fluorescence, stem cell growth factors (AID 1073). The following applies: Notch2 binding, higher = more signal.
Test [6] concerns the target Pro-neuregulin-1, membrane-bound isoform (Homo sapiens) (UniProt Q02297). Nature of the test: NRG1 binders on small-molecule microarrays, primary screen, psychiatric disease protein project, biochemical, small-molecule microarray, fluorescence 635/667 (AID 1075).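 Further: score combines 667 nm spot fluorescence with signal to noise.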 Particulars: NRG1 binding, 635 nm fluorescence, higher = more signal.
Test [7] has as its system Neuregulin-1 EGF-like domain. The test can be described thus: binders of neuregulin-1 EGF-like domain, primary screen, biochemical, small-molecule microarray, 635 nm fluorescence (AID 1081).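 Further: binding of the protein to compounds printed on small-molecule microarray slides.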 The following applies: small-molecule microarray binding, higher = more signal.
The nature of test [8]: FRG1 promoter luciferase signal modulators, primary screen, FRG1 inhibition for FSHD, cell-based, C2C12 myotubes, firefly/Renilla luciferase, luminescence (AID 1084). Particulars: higher = more signal, called active from +8 up or from −8 down.
Test [9] is described as follows: binders of probe aFST on microarray, primary screen, stem cell growth factor project, biochemical, small-molecule microarray, fluorescence 635/667 (AID 1086).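 Further: score merges 667 nm fluorescence with signal-to-noise of each printed compound spot.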 The following applies: higher = more signal.
A short description of test [10]: binders of probe aHhip on microarray, primary screen, stem cell growth factor project, biochemical, small-molecule microarray, fluorescence 635/667 (AID 1087).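 Further: score merges spot fluorescence at 667nm with spot signal to noise ratio.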 The following applies: higher = more signal.
Test [11] has as its system PRMT1 (protein arginine N-methyltransferase 1). Nature of the test: PRMT1 binders on small-molecule microarrays, primary screen, biochemical, small-molecule microarray, 635 nm fluorescence (AID 1088).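 Further: binding of Prmt1 protein to compounds spotted on small-molecule microarray slides.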 Particulars: small-molecule microarray binding, higher = more signal.
Test [12] is described as follows: yeast growth modulation, basal conditions, primary screen, YJM789 clinical isolate, OD600, 24 h (AID 1089).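 Further: growth of clinical yeast isolate S. cerevisiae YJM 789 seeded 1000 cells per well; test concentration not given here.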 Particulars: S. cerevisiae YJM789 growth, higher = more signal, called active from +8 up or from −8 down.
The nature of test [13]: fission yeast growth modulation, primary screen, strain 972, OD600, 24 h, no modulator (AID 1090).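 Further: basal condition with compound alone and no growth modifier present; test concentration not given here.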 Particulars: S. pombe 972 growth, higher = more signal, called active from +8 up or from −8 down.
The nature of test [14]: S. cerevisiae growth modulation with rapamycin, primary screen, strain BY4716, OD600, 96 h (AID 1091). Further: test concentration not given here. Particulars: higher = more signal, called active from +8 up or from −8 down.
Test [15] deals with Torsin-1A-interacting protein 2 (Homo sapiens) (UniProt Q8NFQ8). The test can be described thus: LULL1 binders on small-molecule microarray, primary screen, cell lysate, human LULL1 lysate, 635/667 nm fluorescence (AID 1092).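 Further: probe is lysate of COS7 cells overexpressing human LULL1; score merges per-feature 667 nm fluorescence with signal-to-noise.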 Particulars: hLULL1 lysate binding, 635 nm fluorescence, higher = more signal.
The nature of test [16]: E. coli growth modulation, two-sided OD650, primary screen, E. coli filamentation project, strain DRC41, 24 h (AID 1093).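 Further: MC1000 strain lacking acrAB efflux and sulA so SOS filamentation is blocked; test concentration not given here.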 The following applies: OD650, 24 h, higher = more signal, called active from +8 up or from −8 down.
A short description of test [17]: small-molecule microarray binders of probe aLefty2, primary screen, biochemical, biotinylated probe, 635/667 nm fluorescence (AID 1094).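 Further: score merges spot fluorescence near 667 nm with spot signal-to-noise ratio.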 Particulars: higher = more signal.
Test [18] relates to Noggin (protein binding on small-molecule microarray). The test can be described thus: Noggin binders on small-molecule microarray, primary screen, biochemical, 635/667 nm fluorescence (AID 1095).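 Further: score merges 667 nm feature fluorescence with signal to noise over triplicate slides.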 Particulars: 635 nm fluorescence, higher = more signal.
Test [19] deals with Neurogenic locus notch homolog protein 3 (Homo sapiens) (UniProt Q9UM47). Nature of the test: NOTCH3 binders on small-molecule microarray, primary screen, biochemical, 635/667 nm fluorescence (AID 1096). Particulars: NOTCH3 binding, 635 nm fluorescence, higher = more signal.
A short description of test [20]: small-molecule microarray binders of probe aEGFR, primary screen, biochemical, biotinylated probe, 635/667 nm fluorescence (AID 1097).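 Further: probe is a biotinylated anti-EGFR antibody binding compounds printed on slides; score combines fluorescence near 667 nm and signal to noise of each spot.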 The following applies: higher = more signal.

The source made the active and inactive calls.

Chain of Neurogenic locus notch homolog protein 3 (Homo sapiens) (Q9UM47 whole entry, looked up): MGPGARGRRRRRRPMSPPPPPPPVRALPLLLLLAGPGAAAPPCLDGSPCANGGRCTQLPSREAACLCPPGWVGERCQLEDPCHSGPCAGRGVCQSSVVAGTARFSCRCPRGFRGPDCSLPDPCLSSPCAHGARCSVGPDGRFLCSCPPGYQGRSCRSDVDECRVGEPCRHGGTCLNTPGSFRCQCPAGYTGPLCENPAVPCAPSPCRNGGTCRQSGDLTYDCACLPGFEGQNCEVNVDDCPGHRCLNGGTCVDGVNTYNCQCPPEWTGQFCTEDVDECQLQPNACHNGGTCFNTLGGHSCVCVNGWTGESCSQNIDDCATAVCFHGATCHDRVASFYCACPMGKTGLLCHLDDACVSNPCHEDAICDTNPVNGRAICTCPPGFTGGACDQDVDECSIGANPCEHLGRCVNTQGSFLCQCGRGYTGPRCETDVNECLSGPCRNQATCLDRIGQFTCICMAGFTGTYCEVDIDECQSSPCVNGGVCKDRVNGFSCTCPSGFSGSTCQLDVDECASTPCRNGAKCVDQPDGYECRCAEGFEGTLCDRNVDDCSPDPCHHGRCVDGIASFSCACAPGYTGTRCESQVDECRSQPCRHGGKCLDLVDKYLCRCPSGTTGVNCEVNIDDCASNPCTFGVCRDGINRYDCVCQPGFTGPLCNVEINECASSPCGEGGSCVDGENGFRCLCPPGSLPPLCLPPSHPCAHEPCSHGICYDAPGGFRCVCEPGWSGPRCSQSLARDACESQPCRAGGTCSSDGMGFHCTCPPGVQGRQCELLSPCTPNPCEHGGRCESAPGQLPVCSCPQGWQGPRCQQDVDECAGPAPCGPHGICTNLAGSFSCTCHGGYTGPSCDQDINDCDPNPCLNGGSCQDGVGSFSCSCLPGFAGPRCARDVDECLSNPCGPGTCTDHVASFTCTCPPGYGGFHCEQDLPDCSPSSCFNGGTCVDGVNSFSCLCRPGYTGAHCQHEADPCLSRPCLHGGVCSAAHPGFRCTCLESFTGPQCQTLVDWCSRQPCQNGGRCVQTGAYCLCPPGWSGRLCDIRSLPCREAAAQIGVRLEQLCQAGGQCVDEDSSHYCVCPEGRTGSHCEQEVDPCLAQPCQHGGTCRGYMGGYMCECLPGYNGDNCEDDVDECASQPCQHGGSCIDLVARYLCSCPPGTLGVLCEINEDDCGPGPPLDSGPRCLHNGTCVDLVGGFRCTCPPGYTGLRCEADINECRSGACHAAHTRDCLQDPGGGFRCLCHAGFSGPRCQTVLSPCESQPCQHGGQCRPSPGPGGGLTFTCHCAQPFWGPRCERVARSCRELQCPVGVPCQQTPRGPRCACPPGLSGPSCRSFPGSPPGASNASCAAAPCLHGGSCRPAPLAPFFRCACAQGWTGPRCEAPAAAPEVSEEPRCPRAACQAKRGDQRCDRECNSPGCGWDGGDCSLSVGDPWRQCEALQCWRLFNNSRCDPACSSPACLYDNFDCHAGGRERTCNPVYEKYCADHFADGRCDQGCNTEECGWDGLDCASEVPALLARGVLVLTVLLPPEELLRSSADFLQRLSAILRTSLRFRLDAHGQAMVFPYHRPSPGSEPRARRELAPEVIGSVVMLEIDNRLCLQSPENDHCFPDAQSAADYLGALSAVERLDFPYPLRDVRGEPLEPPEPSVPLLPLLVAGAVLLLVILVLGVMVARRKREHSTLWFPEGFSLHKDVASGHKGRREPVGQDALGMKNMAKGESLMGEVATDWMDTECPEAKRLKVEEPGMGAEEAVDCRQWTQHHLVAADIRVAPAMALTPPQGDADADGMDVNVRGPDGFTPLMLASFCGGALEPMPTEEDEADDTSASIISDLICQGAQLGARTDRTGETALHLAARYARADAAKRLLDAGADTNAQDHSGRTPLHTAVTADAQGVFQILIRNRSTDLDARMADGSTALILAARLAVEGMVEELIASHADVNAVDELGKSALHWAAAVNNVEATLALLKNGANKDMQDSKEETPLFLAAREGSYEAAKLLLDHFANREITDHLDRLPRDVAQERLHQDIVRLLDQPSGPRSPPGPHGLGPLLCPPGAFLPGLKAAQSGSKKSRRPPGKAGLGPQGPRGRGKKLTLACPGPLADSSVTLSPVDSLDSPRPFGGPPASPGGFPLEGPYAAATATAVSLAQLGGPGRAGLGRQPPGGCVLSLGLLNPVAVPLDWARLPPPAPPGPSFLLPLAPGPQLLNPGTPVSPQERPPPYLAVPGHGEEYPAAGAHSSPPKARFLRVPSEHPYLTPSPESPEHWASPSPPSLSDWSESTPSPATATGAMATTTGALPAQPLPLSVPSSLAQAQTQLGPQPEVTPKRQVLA
Chain of Pro-neuregulin-1, membrane-bound isoform (Homo sapiens) (Q02297 whole entry, looked up, the tested form may be a part, canonical isoform): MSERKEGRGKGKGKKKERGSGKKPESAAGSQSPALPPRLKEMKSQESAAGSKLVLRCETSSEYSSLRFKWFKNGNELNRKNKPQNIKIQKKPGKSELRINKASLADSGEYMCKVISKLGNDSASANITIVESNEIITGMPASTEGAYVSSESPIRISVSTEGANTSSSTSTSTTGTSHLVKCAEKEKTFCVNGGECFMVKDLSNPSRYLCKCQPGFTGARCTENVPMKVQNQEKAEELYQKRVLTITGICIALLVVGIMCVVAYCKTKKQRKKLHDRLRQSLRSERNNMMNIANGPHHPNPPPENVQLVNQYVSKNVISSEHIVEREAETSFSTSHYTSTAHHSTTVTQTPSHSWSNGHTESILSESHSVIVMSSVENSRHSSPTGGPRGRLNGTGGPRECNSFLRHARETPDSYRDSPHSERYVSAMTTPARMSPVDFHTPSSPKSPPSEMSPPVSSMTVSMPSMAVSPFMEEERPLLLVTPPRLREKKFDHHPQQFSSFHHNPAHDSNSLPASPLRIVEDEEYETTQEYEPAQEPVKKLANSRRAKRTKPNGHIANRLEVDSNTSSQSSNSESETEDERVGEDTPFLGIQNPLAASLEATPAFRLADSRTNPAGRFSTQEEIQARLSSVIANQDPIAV
Chain of Torsin-1A-interacting protein 2 (Homo sapiens) (Q8NFQ8 whole entry, looked up): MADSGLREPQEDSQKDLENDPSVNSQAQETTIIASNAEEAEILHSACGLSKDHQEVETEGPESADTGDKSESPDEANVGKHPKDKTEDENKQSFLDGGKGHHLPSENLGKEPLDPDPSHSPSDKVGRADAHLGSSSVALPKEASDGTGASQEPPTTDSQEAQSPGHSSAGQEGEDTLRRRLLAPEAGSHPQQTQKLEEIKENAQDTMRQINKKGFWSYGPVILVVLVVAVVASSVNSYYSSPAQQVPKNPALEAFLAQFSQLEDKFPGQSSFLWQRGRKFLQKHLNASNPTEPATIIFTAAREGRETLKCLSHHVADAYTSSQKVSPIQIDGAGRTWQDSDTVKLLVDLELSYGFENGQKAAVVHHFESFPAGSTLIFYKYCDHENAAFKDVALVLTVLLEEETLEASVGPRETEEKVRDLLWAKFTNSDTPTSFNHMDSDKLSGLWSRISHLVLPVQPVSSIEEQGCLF

For the molecule `COc1ccc(O[C@H]2C=C[C@@H](c3ccccc3)O[C@@H]2COC(=O)NCc2cccc3ccccc23)cc1`, the composite z-score in test [1] is -0.0348; in [2], -0.0761; in test [3], -0.107; in test [4], 0.0599; in [5], -0.096; in [6], -0.027. Further, the composite z-score is 0.0452 in test [7]; -0.116 in [9]; -0.294 in [10]; 0.133 in test [11]; 0.33 in test [15]; -0.106 in test [17]. In addition, the composite z-score was 0.0672 in test [18], -0.574 in test [19] and -0.122 in test [20]. The z-score in [8] was -0.97 (inactive); in test [12] it was 0.68 (inactive); in test [13] it was 0.393 (inactive); in [14], 1.28 (inactive); in test [16], -0.477 (inactive).
As for `CCCNC(=O)OC[C@H]1O[C@H](CCON=C[C@@H](NS(=O)(=O)c2ccc(C)cc2)[C@H](C)C=CCC(=O)OC)C=C[C@@H]1Oc1ccc(OC)cc1`, the composite z-score in test [1] was -0.341; in test [2] it was 0.724; in [3], -0.0425; in test [4] it was -0.183; in test [5], -0.127; in [6], -0.703. Also, the composite z-score in [7] was -0.83; in test [9], 0.118; in test [10] it was -0.0994; in [11], 0.409; in test [15], -0.0006; in test [17] it was -0.181. Also, the composite z-score is 0.0599 in test [18], -0.0703 in test [19] and -0.0443 in test [20]. For the same molecule, the z-score in test [8] is -0.122 (inactive); in test [12], -1.21 (inactive); in test [13], 0.331 (inactive); in test [14], -0.148 (inactive); in [16], -0.0353 (inactive).
Consider `CCOC(=O)[C@H](CC(C)C)NC(=O)CCC1CC(OC(=O)NCCc2ccc(F)cc2)CC2(CCCC(COC(=O)NCc3cccc4ccccc34)O2)O1` (stereo not given in full), for which the composite z-score is -0.249 in test [1]; 0.685 in test [2]; -0.195 in [3]; 0.162 in test [4]; 0.401 in [5]; 0.0303 in test [6]. Further, the composite z-score in test [7] was 0.76; in [9] it was 0.748; in test [10], -0.134; in [11] it was 0.733; in test [15], 2.16; in test [17], -0.181. Also, the values for the composite z-score in [18], in test [19] and in test [20] were 0.261, -0.773 and -0.0995, respectively. Moreover, the z-score in [8] is 1.95 (inactive); in test [12], -0.175 (inactive); in test [13], -0.421 (inactive); in test [14], 0.238 (inactive); in test [16], 0.415 (inactive).
Take `CC(C)[C@H](NC(=O)OC(C)(C)C)[C@@H](O)CC(=O)C(C)(C)C`: the composite z-score was -0.507 in [1]; 0.205 in test [2]; 0.0103 in test [3]; 0.209 in [4]; 0.541 in test [5]; -0.144 in test [6]. Besides, the composite z-score is -0.295 in test [7]; 0.0986 in [9]; 0.107 in test [10]; -0.377 in [11]; 0.0487 in [15]; -0.215 in test [17]. In addition, the figures for the composite z-score in [18], in [19] and in [20] were 0.838, -0.0208 and 0.0514, respectively. Further, the z-score in test [8] was 0.46 (inactive); in test [12], 0.24 (inactive); in test [13], 0.0646 (inactive); in test [14], 0.552 (inactive); in [16] it was 0.782 (inactive).
On to `COc1ccc(COC(=O)NN=C2C[C@@H](O)[C@@H](O)[C@@H]3[C@@H]4C(=O)N(C[C@@H]5CCCO5)C(=O)[C@@H]4CC[C@@H]23)cc1`, for which the composite z-score in [1] is -0.227; in [2], 0.359; in [3], -0.156; in [4], 0.878; in [5], -0.0739; in test [6], 0.393. Moreover, the composite z-score in test [7] was 0.775; in [9], 0.0269; in [10], -0.117; in [11], 0.674; in test [15] it was 0.486; in [17], -0.145. Further, the composite z-score is 0.585 in test [18], 0.106 in test [19] and -0.1 in [20]. The z-score in test [8] is -0.913 (inactive); in [12], 0.137 (inactive); in [13] it was 0.467 (inactive); in [14], -0.389 (inactive); in test [16], 0.859 (inactive).
